# In ChEMBL document CHEMBL4513216, “Probing the Open Global Health Chemical Diversity Library for Multistage-Active Starting Points for Next-Generation Antimalarials” (ACS Infect Dis, 2020):
# Hit rate of the full screen: of about 65,000 compounds, about 2,100 (3.2%) showed an effect of 50% or more. The median lay at about -52%. Shown is part of a subset that was picked to be rich in strong results.
# Test system: Plasmodium falciparum
# Assay: Screen against P. falciparum Asexual Blood Stage (ABS), at 5uM
# Format: functional, Dd2
# Details: tested at 5 uM
row,SMILES,INHIBITION
1,COc1cccc(CNc2ccc(F)c(Cl)c2)c1O,-117%
2,COC(=O)CNCC1(O)CCCN(Cc2cccc(F)c2F)C1=O (configuration not stated),-51%
3,COCC1CC2(CCN(C(C)=O)CC2)CN1Cc1csc(C)n1 (configuration not stated),-7.46%
4,Cc1nn(CCO)c(C)c1CNC1CCC(C)(C)c2ccccc21 (configuration not stated),69.2%
5,Cn1cc(C(=O)N2CCCC(c3cnccn3)C2)cn1 (configuration not stated),-55.6%
6,CCNC(=O)c1cn2cc(-c3ccccc3Cl)n(CC3CC3)c(=O)c2n1,43.7%
7,Cc1nn(C)c(N2CCCN(C)CC2)c1CNC(=O)CCC(C)C,-12.6%
8,O=C(c1cc(Cl)cc2cccnc12)N1CCN(CCO)CC1,30.3%
9,CSc1ccc(CNC2(c3ccc(F)cc3)CCOCC2)cc1,31.4%
10,CNc1cccc(C2CCCN(Cc3ncc[nH]3)C2)n1 (configuration not stated),-20.8%
11,Clc1cccnc1N1CCC(C2CCN(Cc3cccnc3)CC2)C1 (configuration not stated),-49.5%
12,c1ccc(-c2cnc(CN3CCn4c(nnc4C4CC4)C3)o2)cc1,-8.02%
13,CC(C)c1nc(N2CCC(N3CCSCC3)CC2)c2cnn(C)c2n1,-57%
14,O=C(O)[C@@H]1CN(C(=O)c2ccc3[nH]nnc3c2)C[C@H]1c1ccccc1,-123%
15,CN(Cc1ccco1)[C@@H]1CN(Cc2ccncc2)C[C@@H]2CCCO[C@@H]21,9.86%
16,NCc1ccnc(Oc2ccc(F)cc2)c1,-151%
17,COCCNC(=O)Nc1cccc2c1CCN(S(C)(=O)=O)C2,-3.2%
18,CC1(C)CNC(=O)CN(C(=O)COc2ccccc2)C1,-24.2%
19,CN(C)CCN1CCN(Cc2cccc(C#N)c2)Cc2cccnc21,65.1%

row,SMILES,INHIBITION
1,O=C(c1cc[nH]n1)N1CCc2onc(COc3cccnc3)c2C1,-33.4%
2,CC(c1ccc(F)cc1F)N1CCN(CCC(=O)NC(N)=O)CC1 (configuration not stated),64%
3,CCOc1ccc(Cl)c(C(=O)NCCC(=O)Nc2ccccn2)n1,31.1%
4,O=C(c1cocn1)N1C[C@@H]2CN(Cc3ccco3)CCO[C@@H]2C1,-6.8%
5,Cn1cc(CN2CCCCC2c2ccc(-c3cnn(C)c3)nc2)cn1 (configuration not stated),-15.7%
6,Cc1ccc(C(=O)N2CCc3ncnc(-c4cnn(C)c4)c3CC2)o1,-34.2%
7,CNC(=O)[C@@H](c1ccccc1OC)N1CCC[C@H]1C(=O)NCCN(C)C,-199%
8,CNC(=O)CNC1CC2(CCN(c3ncccn3)CC2)c2ccccc21 (configuration not stated),-84.5%
9,COc1ccccc1C1(CNCc2ccc([S+](C)[O-])cc2)CC1 (configuration not stated),69.5%
10,OC(CNC1CCOCC1)c1cccc(OCc2ccccc2)c1 (configuration not stated),53.2%
11,Cn1ccnc1C(=O)N1CCC2(CCCN2CC2CC2)CC1,-104%
12,Cc1ccc(C2CCCN2CC(=O)N(CCC#N)c2ccccc2)cc1 (configuration not stated),62.4%
13,Cc1nc2cc(CNC(=O)C3CC(=O)N(C4CCCC4)C3)ccc2n1C (configuration not stated),-135%
14,CO[C@H]1CCN(S(=O)(=O)c2cn(C)cn2)[C@H]1Cc1cccnc1,-8.09%
15,O=C(Nc1cccc(Cl)c1)c1nn(C2CCS(=O)(=O)C2)c2c1CCCC2 (configuration not stated),25.4%
16,Cc1nn(-c2ccccc2)c(C)c1-c1ccnc(N2CCCOCC2)n1,-64.7%
17,CNC(=O)c1cn2cc(-c3ccc(F)cc3)n(CC=C(C)C)c(=O)c2n1,39.1%
18,Cn1ncc2c(N[C@H]3CCCC[C@@H]3O)nc(C(C)(C)C)nc21,-65.3%
19,COc1ccc(CCNC(=O)C(C)Nc2ccc(C)c(C)c2)cc1 (configuration not stated),-52%

row,SMILES,INHIBITION
1,Cc1cc(CNc2cccc(Cl)c2C)no1,54.3%
2,C[C@@H]1CN(CCOc2ccc(Cl)cc2)CC[C@@]1(O)C1CCOCC1,-28.8%
3,CN(C)C(=O)CC1CC2(CCN(Cc3ccsc3)CC2)c2ccccc21 (configuration not stated),14.2%
4,COc1cccc(CN2CCCCCC2c2cccc(C)c2)c1O (configuration not stated),57.5%
5,Cc1ccc2c(ccn2CCC(=O)NC[C@@H]2CCCN3CCCC[C@H]23)c1,52%
6,CC(Nc1nc(-c2ccccc2)nc2c1CCNCC2)c1nccs1 (configuration not stated),52.7%
7,CCC(N)C(=O)N1CCC(OCc2ccc(Cl)c(Cl)c2)CC1 (configuration not stated),65.5%
8,O=C(NCC1CC1)[C@@H]1CCO[C@@H]2CCN(Cc3ccsc3)C[C@H]21,50.9%
9,Cc1ccc(CNC(=O)Cn2nc(-c3ccc(F)cc3)oc2=O)cc1F,55.6%
10,CC(C)N(C)Cc1cn2c(n1)CN(C(=O)Cc1ccccc1)CC2,-63.5%
11,COc1ccc(C(C)Nc2cnn(C)c(=O)c2Cl)cc1OC (configuration not stated),-40.4%
12,O=C(NCc1cnc2n1CCN(Cc1ccsc1)CC2)C1CCC1,-48.2%
13,c1cc(-c2cnccn2)cc(-c2ccn(CCCN3CCCCC3)n2)c1,21.9%
14,Cc1nn(CCO)c(C)c1CNC1CCCCc2ccccc21 (configuration not stated),-4.05%
15,CCn1ccnc1CN(C)c1cc(C2CCCNC2)nc(C)n1 (configuration not stated),-33.9%
16,Cc1cc(C)c(CNC(=O)NCC2CCCO2)c(=O)[nH]1 (configuration not stated),-64.8%
17,COc1c(CNC2CCc3cc(F)ccc32)c(C(C)C)nn1C (configuration not stated),59.7%
18,O=C(NCCc1cccs1)[C@]12COC[C@H]1CN(Cc1ccncc1)C2,-31%
19,O=C(O)C1(Cc2ccc(-c3cccs3)cc2)CCNC1 (configuration not stated),-44.3%
